Source: PubChem BioAssay (several laboratories)
MLL AF4-AF9 inh: MLL-AF4/AF9 protein interaction inhibition; P42568; AlphaScreen, biotin-AF4 peptide binding to FLAG-AF9; inhibition, % at 10 µM; 350,000 tested, 0.47% active; AID 651704;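 active = every replicate reaching a set inhibition limit, whatever the replicate mean, cut at about 25% in these data; inconclusive = mean inhibition reaches that limit but some replicates miss it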;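 also: 0% = plate neutral control median and 100% = total signal loss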
Target sequence (P42568 whole entry, looked up): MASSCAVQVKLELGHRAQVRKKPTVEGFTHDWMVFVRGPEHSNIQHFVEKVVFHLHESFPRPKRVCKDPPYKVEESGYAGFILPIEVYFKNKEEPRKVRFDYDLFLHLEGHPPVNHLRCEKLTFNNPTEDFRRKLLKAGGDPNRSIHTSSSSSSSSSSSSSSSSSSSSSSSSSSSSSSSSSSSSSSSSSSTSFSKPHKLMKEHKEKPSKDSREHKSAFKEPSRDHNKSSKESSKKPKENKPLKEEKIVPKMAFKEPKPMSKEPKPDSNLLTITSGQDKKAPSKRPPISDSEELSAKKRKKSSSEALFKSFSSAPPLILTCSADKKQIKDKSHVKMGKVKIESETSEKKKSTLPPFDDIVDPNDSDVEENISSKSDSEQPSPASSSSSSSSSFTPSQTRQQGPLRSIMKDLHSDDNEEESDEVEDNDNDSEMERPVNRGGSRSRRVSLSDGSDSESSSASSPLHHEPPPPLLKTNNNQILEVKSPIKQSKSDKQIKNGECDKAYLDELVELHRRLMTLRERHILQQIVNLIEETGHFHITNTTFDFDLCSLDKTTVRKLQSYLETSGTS
Wnt act: activators of Wnt/beta-catenin signaling | 300,000 tested, 1.2% active | activation, % at 9.35 µM | Wnt/beta-catenin reporter cell assay, activator, plate reader; in the data active = activation above about 30%, passing the limit was not always enough; inconclusive = no clear call, values can overlap the other calls;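 also: 0% = neutral control wells and 100% = positive control wells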
SMARCA2 act: activators of SMARCA2 function; MG213 cells, MMTV-luciferase reporter, dexamethasone, overnight; activation, % at 9.1 µM; 370,000 tested, 1% active; in the data active = activation above about 7.8%;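 also: 0% = vehicle wells and 100% = reference activator wells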
esBAF inh: blocks esBAF chromatin remodeling in mouse ES cells. Bmi1-luciferase knock-in reporter, 24 h; 100% = twice the neutral-well signal. reporter increase, % at 12.5 µM. 350,000 tested, 2% active; in the data active = activation above about 40%; inconclusive = no clear call, values can overlap the other calls;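 also: 0% = median of the plate's neutral control wells and 100% = double that signal; a rise in the Bmi1 reporter signal indicates esBAF inhibition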
MITF TRPM1 HTS: activators of MITF-driven TRPM1 promoter activity in SK-MEL-5 cells; SK-MEL-5 TRPM1-promoter luciferase, 24 h; % of positive control, neutral wells = 0; activation, % at 12.5 µM; 300,000 tested, 0.75% active;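 active = mean activation of at least 80% with every replicate also reaching 80%; inconclusive = mean reaches 80% but some replicate falls short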;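 also: 0% = neutral control wells and 100% = parthenolide positive control wells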
FGF22 binding: FGF22 (human) thermal shift binding; recombinant FGF22 thermal shift, SYPRO orange fluorescence; percent of sucrose octasulfate shift, DMSO zero; 340,000 tested, 1.5% active; activity (Tm shift, normalised), % at 9.99 µM; AID 651658;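 active = mean Tm shift, scaled 0 neutral to 100 positive control, at about 1.3% or above, every replicate too, limit read from the data; inconclusive = no clear call, values can overlap the other calls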
Target sequence (Q9HCT0 whole entry, looked up): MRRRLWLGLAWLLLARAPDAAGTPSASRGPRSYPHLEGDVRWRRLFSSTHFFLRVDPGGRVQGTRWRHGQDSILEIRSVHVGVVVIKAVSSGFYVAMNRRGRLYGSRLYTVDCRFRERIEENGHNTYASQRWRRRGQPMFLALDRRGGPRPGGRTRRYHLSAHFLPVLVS
SMARCA2 act conf: SMARCA2 activation, confirmation screen. shares compounds with SMARCA2 act. MG213 cells, MMTV-luciferase with dexamethasone, luminescence, overnight; MG213 cells expressing E1A, Rb sequestered; DMSO wells 0%, reference activator 100%. activation, % at 9.1 µM. 3,500 tested, 30% active;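 active = activation above its plate's cutoff, the mean activation of tested wells plus 3 SD, cut at about 7.9% in these data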
GAL4-VP16 Luc: counter-screen for SMARCA2 activators: GAL4-VP16 luciferase reporter activation | shares compounds with SMARCA2 act | HEK293 GAL4-VP16 pG5luc reporter, luciferase luminescence; scaled: DMSO wells 0%, SAHA wells 100% | activation, % at 9.1 µM | 3,500 tested, 41% active | AID 686939;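 active = activation above the solvent-only control well mean plus 3 SD, averaged across control plates, cut at about 5.2% in these data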
* hit, by the source's call; ? = inconclusive; / = no result shown. Most compounds without a hit are left out; they make up all but 4.3% or so of the library.

SMILES | MLL AF4-AF9 inh | Wnt act | SMARCA2 act | esBAF inh | MITF TRPM1 HTS | FGF22 binding | SMARCA2 act conf | GAL4-VP16 Luc
COc1cccc(COc2ccc3ccc(=O)oc3c2)c1 | -2 | 25 | 7 | 39 | 61 | 0 | / | /
CCCn1c(CCC(=O)O)nc2cc(S(=O)(=O)N(CC)CC)ccc21 | 6 | -2 | 0 | -16 | -2 | 0 | / | /
CC(=O)NC(=O)c1ccc(-c2ccc(Cl)cc2)o1 | 0 | 1 | 8.5* | 26 | 12 | 0 | 7 | 4
COc1ccc(NC(=O)C[C@H]2C(=O)N(C3CCCCC3)C[C@@H]2CSC)cc1 | 2 | -2 | 8.3* | 2 | / | 0 | -2 | 1
COc1ccc(CC2(CO)CCN(Cc3cnn(-c4ccccc4)c3)CC2)cc1 | 5 | -9 | 0 | / | -2 | 0 | / | /
COc1cccc(OCCCOc2ccc([N+](=O)[O-])cc2Cl)c1 | / | -4 | 1 | -4 | -9 | / | / | /
O=C(C[C@@H]1C=C[C@@H](NS(=O)(=O)c2ccc(F)cc2)[C@@H](CO)O1)NC1CCCCC1 | -9 | / | / | 0 | / | 0 | / | /
Cc1noc(C)c1S(=O)(=O)Nc1ccc2c(c1)C(=O)N([C@H](C)CO)C[C@H](C)[C@H](CN(C)Cc1ccc3c(c1)OCO3)OCCCC[C@H](C)O2 | 4 | / | / | 0 | / | -1 | / | /
O=C(Nc1ccc(N2CCOCC2)nc1)c1ccccc1Cl | 0 | 21 | 9.6* | 45* | 54 | 0 | 2 | 2
C[C@H](CO)N1C[C@H](C)[C@H](CN(C)Cc2ccc(C(=O)Nc3ccccc3N)cc2)Oc2ccc(NC(=O)Cc3cn(C)c4ccccc34)cc2C1=O | -1 | / | / | -15 | / | 0 | / | /
O=C(C[C@H]1CC[C@H](NC(=O)CN2CCOCC2)[C@@H](CO)O1)NC1CCC1 | -2 | / | / | 1 | / | 0 | / | /
Cc1cc(/C(N)=N/OC(=O)c2cccc(Cl)c2)no1 | -2 | 38* | 13* | / | / | 0 | 4 | 1
COc1ccc(Nc2nc(N)nc(CSc3nccn3C)n2)cc1 | -1 | 56* | 8.7* | / | 6 | 44* | 6 | 8.2*
Cc1cc(C)c(S(N)(=O)=O)c(C)c1N(C)S(=O)(=O)c1ccccc1 | -2 | 0 | -2 | 6 | 3 | 0 | / | /
CCCc1ccc(OCc2ccc(C(=O)N/N=C/c3cccnc3)o2)cc1 | -2 | 0 | 11* | 39 | 67 | 0 | 6 | 18*
COc1cccc(CN2CCSCC2)c1OC | 1 | -2 | 1 | -7 | -9 | 0 | / | /
O=C(Nc1cccc(F)c1)c1ccccc1-c1ccccc1 | / | / | 9.0* | / | 6 | / | 0 | -1
O=C(NCC1CCCN1S(=O)(=O)c1cccs1)c1ccccc1F (stereo not drawn) | ? | -2 | 8.4* | 2 | 5 | -1 | -5 | 2
CCC(=O)N1C(Cc2ccccc2)COC1(C)C (stereo not drawn) | / | 0 | 8.9* | / | 8 | / | -3 | 1
CCN1CCN(c2ccc(NC(=O)c3cc4ccccc4cc3OC)cc2C)CC1 | 19 | 27 | 12* | 8 | 24 | 0 | 8.1* | 13*
COc1ccc2c3c(n(C)c2c1)[C@H](CO)N(C(=O)C1CC1)CC31CN(Cc2cccc(F)c2)C1 | 22 | / | / | / | / | 0 | / | /
CCOC(=O)C1=C(N)OC2=C(C(=O)CC(C)(C)C2)C1c1cccnc1 (stereo not drawn) | / | 0 | 0 | -1 | -8 | / | / | /
CO[C@H]1CN(C)C(=O)c2ccc(NS(=O)(=O)c3cn(C)cn3)cc2OC[C@H](C)N(Cc2cccc(F)c2)C[C@@H]1C | -3 | / | / | / | / | 0 | / | /
COc1ccccc1NC(=O)N[C@@H]1CC[C@@H](CC(=O)NCc2ccc(Cl)c(Cl)c2)O[C@@H]1CO | 0 | / | / | 11 | / | 0 | / | /
Cc1occc1C(=O)N/N=C/c1ccc(N(C)C)cc1 | 0 | -1 | 3 | -56 | / | / | / | /
SMILES | MLL AF4-AF9 inh | Wnt act | SMARCA2 act | esBAF inh | MITF TRPM1 HTS | FGF22 binding | SMARCA2 act conf | GAL4-VP16 Luc
CC(Oc1ccc(Cl)cc1Cl)c1ccnc2nc(N3CCOCC3)nn12 (stereo not drawn) | 1 | 1 | 0 | 4 | -4 | 0 | / | /
O=C(Cc1csc(Nc2nc(=S)[nH]c3ccccc23)n1)NCCCN1CCN(c2ccccc2F)CC1 | -1 | -6 | 15* | 2 | -67 | 0 | 9.6* | 2
Cc1ccc(C(=O)CNc2cccc([N+](=O)[O-])c2)cc1 | 0 | 9 | 11* | 24 | 29 | 43* | 7 | 6.3*
CCOC(=O)c1sc(NC(=O)Cc2ccc(F)cc2)nc1C | 1 | 0 | 8.4* | / | -3 | 0 | 4 | 4
Cc1ccc(N(Cc2cc3ccc(C)cc3[nH]c2=O)C(=O)c2ccco2)cc1 | 1 | 2 | -1 | / | 0 | 0 | / | /
C[C@H]1CN([C@@H](C)CO)C(=O)Cc2cc(NC(=O)CCC(F)(F)F)ccc2O[C@H]1CN(C)C(=O)Nc1ccc(C(F)(F)F)cc1 | / | / | / | 3 | / | 0 | / | /
O=C(CC(=O)c1ccccc1)Nc1ccccn1 | -4 | 24 | 13* | 6 | / | 0 | 7 | 9.2*
Cc1cccn2cc(-c3cccc(NC(=O)c4cccs4)c3)nc12 | 3 | 13 | 9.4* | / | 61 | 0 | 6 | 2
CN(C)C(=O)C[C@@H]1CC[C@@H]2[C@H](COC[C@@H](O)CN2C(=O)C2CC2)O1 | 0 | / | / | -5 | / | 0 | / | /
CO[C@H]1CN(C)C(=O)c2ccc(NC(C)=O)cc2OC[C@@H](C)N(C(=O)CN2CCOCC2)C[C@@H]1C | -1 | / | / | -2 | / | 0 | / | /
Cc1cc(C)cc(NC(=O)C2CCN(S(=O)(=O)c3ccc4[nH]c(=O)ccc4c3)CC2)c1 | 3 | 3 | -2 | -14 | / | 0 | / | /
CN(C)c1ncnc2c1nnn2C1OC(CO)C(O)C1O (stereo not drawn) | 2 | -4 | 13* | 2 | / | 0 | 17* | -3
CC(C)CCN1C(=O)CC(NNC(=O)c2ccc(S(=O)(=O)N3CCCC3)cc2)C1=O (stereo not drawn) | 2 | -1 | -1 | -3 | 11 | 0 | / | /
CCCCNC(=O)c1cc(-c2ccc3c(c2)OCO3)on1 | -2 | 10 | 3 | 15 | 74 | 0 | / | /
COc1ccc(Nc2nc(N)nc(CSC(=S)N3CCN(c4ccccc4)CC3)n2)cc1 | 7 | -2 | -1 | / | 2 | 0 | / | /
Cc1nc2cc(NC(=O)N3c4ccccc4CC3C)ccc2o1 (stereo not drawn) | -4 | 16 | 9.6* | -3 | -14 | 0 | 14* | 13*
O=C(NC1CC1)c1scc2c1OCCO2 | / | / | 8.2* | -13 | 13 | / | 4 | -1
COCC#Cc1ccc2c(c1)O[C@@H](CN(C)C(=O)c1ccccc1F)[C@@H](C)CN([C@H](C)CO)S2(=O)=O | 0 | / | / | 5 | / | 0 | / | /
